# Screen size: about 420,000 compounds; about 64,000 (15%) were called active. About 27% were inconclusive and are not listed. Calls follow the shape of the dose curve; as a rule, active = well fitted inhibition curve with a large enough effect; inconclusive = small, poorly fitted or top-dose-only effect; inactive = flat fitted curve, though single readings scatter. The list is a sample of the results.
# Experiment: qHTS for Inhibitors of human tyrosyl-DNA phosphodiesterase 1 (TDP1): qHTS in cells in absence of CPT; also: nearly all actives have a fitted effect of over 55% in size
# Settings: DT40 Tdp1-/- hTDP1 cells, no CPT, ATP luminescence, 48 h; activity change, negative = growth inhibition: at 46.2 µM (top of the series)
# Method in brief: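 Growth of hTDP1-complemented DT40 Tdp1-knockout cells is measured by ATP luminescence after at least 48 hr compound exposure at 37 °C, with DMSO substituting for the 20 nM CPT used in the parallel screen.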
# % is scaled to controls: 0 for no effect and ±100 for the full control effect; potency is read from the fitted curve at half-maximal effect.
Compound,"activity change, negative = growth inhibition",Potency
O=S(=O)(c1cccc(Cn2nnc(-c3ccc(F)cc3)n2)c1)N1CCOCC1,,20.6 µM (active)
Cc1ccc2nc(N3CCN(C(=O)c4ccco4)CC3)sc2c1,-28.4% (inactive),
CCCn1nc(Oc2nc(NC(C)C)nc(N(C)C)n2)ccc1=O,8.56% (inactive),
CSCCC(NC(=O)COc1ccccc1)C(=O)Nc1ccc(C)cc1 (stereo not drawn),-28.3% (inactive),
Cc1c(C=O)c2ccccn2c1C(=O)c1ccncc1,-25.4% (inactive),
Cc1ccccc1NCC(=O)N/N=C\c1ccc([N+](=O)[O-])s1,,9.2 µM (active)
N#Cc1ccc(-c2nc3c(Cl)cc(C(F)(F)F)cn3c2Cc2ccccc2C(F)(F)F)cc1,-26.2% (inactive),
O=C(Cc1c(F)cccc1Cl)N1CCN(C(=O)c2ccco2)CC1,-11.5% (inactive),
CCc1nnc(NS(=O)(=O)c2ccc(NC(=S)NC(=O)c3cccs3)cc2)s1,-17.6% (inactive),
O=C(COC(=O)c1ccc2c(c1)OCCO2)NCc1ccccc1Cl,-9.9% (inactive),
CCC(C)CN1C(=O)CN(S(C)(=O)=O)CC1(C)C(=O)Nc1ccc2c(c1)OCCO2 (stereo not drawn),-8.04% (inactive),
CSc1nc2nc3c(c(=O)n2[nH]1)CCC3,-9.07% (inactive),
COC(=O)C1(C)NC(c2ccc(C)cc2)C2C(=O)N(c3ccc(F)cc3)C(=O)C21 (stereo not drawn),5.47% (inactive),
Cc1ccc(NC(=O)CSc2nn3c(=O)c(C)nnc3s2)cc1Cl,-11.4% (inactive),
Cc1c(NC(=O)/C=C/C(=O)O)cccc1[N+](=O)[O-],5.13% (inactive),
NC1=CC(=O)C(=O)c2cccnc21,,3.66 µM (active)
COC(=O)C1(O)CC(C(C)C)=NN1C(=O)c1ccc(Cl)cc1 (stereo not drawn),-9.27% (inactive),

Compound,"activity change, negative = growth inhibition",Potency
CCOc1cc(/C=N/NC(=O)c2ccc(CSc3nncn3C)cc2)ccc1OCC(=O)N1CCOCC1,13.3% (inactive),
Fc1ccc(COc2cccc(-c3n[nH]c(=S)o3)c2)cc1,1.3% (inactive),
CCc1nc(SCC(=O)NNC(=O)c2ccc(C)cc2)c2ccccc2n1,-19.2% (inactive),
Cc1cc2ccccc2n1CCC(=O)O,7.92% (inactive),
Cc1cc2c(cc1C)NC(c1ccccn1)C1=C(CC(C)(C)CC1=O)N2 (stereo not drawn),0.609% (inactive),
COc1ccccc1NC(=O)N1CCCC1C(=O)NCc1cccs1 (stereo not drawn),-10.8% (inactive),
Cc1ccc(CNC(=O)C2(C(F)(F)F)C/C(=C\Cc3ccccc3)CCCO2)o1 (stereo not drawn),,11.6 µM (active)
O=C1Oc2ccccc2C(=O)/C1=C/c1ccccc1O,,8.2 µM (active)
CCNC(=O)COC(=O)/C=C/c1c(C)nn(Cc2cccc(OC)c2)c1Cl,-26.6% (inactive),
CC(C)(C)NS(=O)(=O)c1ccc(NC(=O)NC2CCCCC2)cc1,-24.7% (inactive),
COCCCNC(=O)Cn1cc(/C=C(\C#N)C(=O)N2CCN(c3ccccc3)CC2)c2ccccc21,-35.8% (inactive),
O=C(COc1ccc(S(=O)(=O)N2CCCC2)cc1[N+](=O)[O-])N1CCCCC1,-19.5% (inactive),
Cc1cccc(NC(=O)N(Cc2cc3cc(C)cc(C)c3[nH]c2=O)CC2COCCO2)c1 (stereo not drawn),,16.4 µM (active)
N#CCSc1nn(-c2ccc(F)cc2)c(=S)s1,-15.7% (inactive),
COc1ccccc1N(CC(=O)N1CCCCC1)S(=O)(=O)c1ccccc1,-24.2% (inactive),
COc1ccc(NC(=O)C2Cc3c(-c4ccc(Cl)cc4)ccnc3O2)cc1 (stereo not drawn),,13 µM (active)

# Source: PubChem BioAssay AID686978 (National Center for Advancing Translational Sciences (NCATS), 2013)
